Shown are actives, neighbours in structure and some others; about 2.8% of the full set was active somewhere.
KKLEB tox – reduces viability of KKLEB cystic fibrosis airway cells | KKLEB CF airway cells viability, ATPlite luminescence, overnight; stronger effect = lower value; cells stimulated with P. aeruginosa culture filtrate | 360,000 tested, 0.36% active | activity change (cytotoxicity), % at 5 µM;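 active = corrected activity change at or below -50% at 5 µM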
Peg3 prom inh – inhibitors of Peg3 promoter. HeLa PEG-Prom luciferase reporter, luminescence, overnight. inhibition, % at 20 µM. 360,000 tested, 1.7% active;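 active = inhibition of at least 50% at 20 µM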
HIF-2a block – inhibitors of HIF-2a | 360,000 tested, 0.72% active | 786-0 RCC cells HIF-2a reporter, luciferase luminescence, overnight | inhibition, % at 18.8 µM;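 active = inhibition of the luminescence signal of 40% or more relative to plate controls, in a single-dose primary screen at 18.75 µM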
CF NFkB block – blocks PAF-induced NF-kB reporter in cystic fibrosis cells; KKLEB NF-kB-GFP reporter, GFP fluorescence overnight; AID 588850; inhibition, % at 5 µM; 360,000 tested, 0.86% active;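 active = at least 50% inhibition at 5 µM, scaled per plate between neutral and stimulator controls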;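 note: PAF is a Pseudomonas aeruginosa culture filtrate used as stimulus; plate controls were PAF-stimulated DMSO wells for no effect and unstimulated DMSO wells for full effect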
MITF TRPM1 inh – inhibitors of MITF-driven TRPM1 promoter in melanoma cells; SK-MEL-5 TRPM1 promoter luciferase, 24 h; inhibition, % at 12.5 µM; 330,000 tested, 0.83% active; AID 488899;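 active = mean inhibition across replicates of 60% or more, whatever share of single replicates reaches that level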
Shn3 3UTR inh – Schnurri-3 reporter inhibition in Clone20 osteoblasts; Clone20 osteoblast Shn3 3'UTR firefly luciferase, 24 h; inhibition, % at 12.5 µM; 360,000 tested, 0.52% active; AID 588674;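 active = mean inhibition of at least 75% with every replicate also reaching 75%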;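 note: 0% = median of neutral control wells and 100% = pilot-screen positive control compound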
Mdm2-MdmX confirm – confirmation of inhibitors of human Mdm2/MdmX interaction, set 2. SaOS-2 split-luciferase Mdm2/MdmX complementation, luminescence. 740 tested, 99% active. inhibition, % at 8 µM. shares compounds with HIF-2a block. AID 504601;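 active = mean inhibition of the luminescence signal across two replicates at or above 26 percent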
Target sequence (O15151 whole entry, looked up): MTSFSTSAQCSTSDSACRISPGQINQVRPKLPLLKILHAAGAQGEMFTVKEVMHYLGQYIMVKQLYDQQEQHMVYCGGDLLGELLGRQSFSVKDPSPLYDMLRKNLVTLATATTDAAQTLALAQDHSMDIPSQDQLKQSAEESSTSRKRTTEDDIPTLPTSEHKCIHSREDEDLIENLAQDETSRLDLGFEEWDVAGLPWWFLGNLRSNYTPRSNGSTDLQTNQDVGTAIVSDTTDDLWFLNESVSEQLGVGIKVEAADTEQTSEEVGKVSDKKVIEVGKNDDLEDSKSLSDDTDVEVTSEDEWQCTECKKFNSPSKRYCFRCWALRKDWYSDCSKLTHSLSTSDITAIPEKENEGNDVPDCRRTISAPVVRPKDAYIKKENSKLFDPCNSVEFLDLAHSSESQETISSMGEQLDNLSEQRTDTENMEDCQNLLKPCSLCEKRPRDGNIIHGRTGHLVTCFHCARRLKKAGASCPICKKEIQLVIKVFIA
Target sequence (Q00987 whole entry, looked up): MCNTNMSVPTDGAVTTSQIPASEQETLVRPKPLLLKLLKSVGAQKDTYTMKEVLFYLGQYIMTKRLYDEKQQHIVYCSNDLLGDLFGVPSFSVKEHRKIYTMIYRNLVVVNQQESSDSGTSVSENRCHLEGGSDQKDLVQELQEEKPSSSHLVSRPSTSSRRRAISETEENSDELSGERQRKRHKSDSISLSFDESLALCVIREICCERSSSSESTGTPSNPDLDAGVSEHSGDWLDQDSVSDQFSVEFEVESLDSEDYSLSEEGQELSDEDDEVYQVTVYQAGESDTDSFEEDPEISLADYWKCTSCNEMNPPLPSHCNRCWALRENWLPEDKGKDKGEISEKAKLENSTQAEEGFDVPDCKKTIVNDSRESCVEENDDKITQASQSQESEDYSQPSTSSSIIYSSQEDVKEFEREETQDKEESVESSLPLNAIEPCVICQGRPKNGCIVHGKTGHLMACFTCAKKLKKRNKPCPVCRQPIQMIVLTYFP
HIF-2a conf – confirmation of HIF-2a inhibitors; shares compounds with HIF-2a block; 786-0 RCC cells, HIF-2a luciferase reporter luminescence, overnight; inhibition, % at 18.8 µM; 1,800 tested, 56% active; AID 651580;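 active = mean inhibition across four replicates of at least 40 percent at the single tested concentration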
HIF-1a counter – counter-screen for HIF-2a inhibitors: HIF-1a inhibition in MiaPaCa-2 cells. shares compounds with HIF-2a block. MiaPaCa-2 HIF-1a luciferase reporter, desferoxamine, overnight. inhibition, % at 18.8 µM. 1,800 tested, 72% active. AID 651589;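 active = mean inhibition of the reporter signal across four replicates at the single tested dose of 50% or more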
An asterisk follows results filed as active; x = no result shown.

SMILES	KKLEB tox	Peg3 prom inh	HIF-2a block	CF NFkB block	MITF TRPM1 inh	Shn3 3UTR inh	HIF-2a conf	HIF-1a counter	others
CN(C(=O)C(Cl)Cl)C1CC2C=CC1C2 (stereo not drawn)	2	8	1	12	-8	-13	x	x
O=S1(=O)C=C(Sc2nnc(-c3ccccc3)o2)c2ccccc21	-72*	110*	95*	97*	96*	98*	x	x	Mdm2-MdmX confirm=100*
CC1(c2nnc(-c3cccc(Cl)c3)o2)CC(c2ccc(F)cc2)=NO1 (stereo not drawn)	-3	-173	-180	14	-17	-14	x	x
C#CCn1c(S(=O)(=O)Cc2ccc(C)cc2)nc(-c2ccccc2)c1-c1ccccc1	16	33	-17	-16	-7	26	x	x	Mdm2-MdmX confirm=100*
CCCc1cc(=O)[nH]c(SCC(=O)N2N=C(c3ccc(Cl)cc3)CC2c2ccco2)n1 (stereo not drawn)	1	13	40*	-2	-2	-2	-16	82*
CCCCn1c(=N)n(CC(=O)c2ccc(Br)s2)c2ccccc21	-27	95*	50*	-35	90*	58	23	98*	Mdm2-MdmX confirm=103*
Cc1c(O)cnc2nn(-c3ccccc3)c(=N)n12	-21	-5	-12	-36	x	-7	x	x
CC(C)Oc1ccc(CNC(=O)CC(c2ccccc2)c2cc(Cl)ccc2O)cc1 (stereo not drawn)	-11	34	7	7	14	1	x	x
COc1ccc(NC(=O)/C(C#N)=C/c2ccc(Sc3nncn3C)c([N+](=O)[O-])c2)cc1	0	26	43*	12	55	-7	24	21
O=C(NCc1ccc(F)cc1)c1cc(C2CCCCN2S(=O)(=O)c2ccc(F)cc2F)on1 (stereo not drawn)	11	6	11	-14	x	11	x	x
O=C(C#Cc1ccccc1)c1cccc([N+](=O)[O-])c1	-17	106*	46*	59*	102*	93*	11	86*
CC(C)(C)N(Cc1ccc2c(c1)OCO2)C(=O)/C=C\S(=O)c1ccccc1 (stereo not drawn)	-19	99*	69*	43	90*	71	54*	80*
Oc1cccc(Nc2nc(N3CCOCC3)nc(N3CCOCC3)n2)c1	-27	7	49*	38	-7	25	24	76*
CCc1ccc(/C=C2/Sc3ccccc3N(CC(=O)NCCCN3CCOCC3)C2=O)cc1	-5	-15	-39	-7	-52	-12	x	x
Cc1cc(-n2c(SCc3ccccc3F)nc3n[nH]c(C)c3c2=N)ccc1Cl	-4	21	-1	-6	0	15	x	x
CCCCN(C)CCNC(=O)CN1C(=O)CSc2ccc(S(=O)(=O)N3CCCC3)cc21	8	-3	6	-19	-10	-3	x	x
COc1cc(C2c3c(-c4cc(Cl)c(C)cc4O)n[nH]c3C(=O)N2Cc2cccnc2)ccc1O (stereo not drawn)	-16	32	43*	26	2	-12	31	60*
Cc1ccc(F)cc1-c1cc(C(=O)NCc2cc(C(F)(F)F)cc(C(F)(F)F)c2)[nH]n1	2	13	4	16	x	-14	x	x
COCCn1c(SCC(=O)NC2CCCCC2)nnc1-c1ccncc1	17	-1	11	-11	6	1	x	x
O=C(NCc1cccnc1)/C(=C/c1ccc(-c2ccc(Cl)cc2)o1)S(=O)(=O)c1ccccc1	-54*	101*	90*	73*	93*	92*	99*	104*	Mdm2-MdmX confirm=102*
CCCCCN=C(N)N/N=C/c1c[nH]c2ccc(OC)cc12	-24	95*	98*	25	97*	67	35	100*
O=C(c1ccc2c(c1)OCO2)N1CCN(S(=O)(=O)c2ccc(Cl)cc2)CC1	-1	22	13	-7	8	1	x	x
CCC(=O)Nc1ccc(SC#N)cc1C	-1	7	25	-11	5	23	x	x
Cc1cc(NC(=O)CSC2=NS(=O)(=O)c3ccccc3N2)no1	2	-14	9	-11	-9	-2	x	x
Cc1cc(C(=O)NNC(=O)NC(C)C)no1	-8	7	6	14	15	15	x	x
SMILES	KKLEB tox	Peg3 prom inh	HIF-2a block	CF NFkB block	MITF TRPM1 inh	Shn3 3UTR inh	HIF-2a conf	HIF-1a counter	others
COc1ccc(Nc2ncnc3scc(-c4ccc(OC)cc4)c23)cc1	-18	30	42*	27	21	16	26	58*
Clc1ccc(OCc2noc(-c3ccsc3)n2)c(Cl)c1	-6	-339	-372	1	-106	-84	x	x
Cn1c(-c2nonc2N)nc2ccccc21	6	-23	-21	-18	-10	-10	x	x
Cc1nn(C)c(C)c1CN(C)C(=O)c1cnn2c1NC(c1ccccc1)CC2C(F)(F)F (stereo not drawn)	-4	35	43*	13	18	25	28	9
O=C(Nc1cccc(NC(=O)c2ccccc2Cl)c1)c1ccc([N+](=O)[O-])o1	-9	98*	61*	78*	77*	45	37	104*
CCc1cc(SC#N)cc(C)c1N	-7	13	63*	-29	12	-6	-14	-26
C/C(CCC(C)C)=N\Nc1cc(C)c2ccccc2n1	8	0	-1	-14	4	-11	x	x
Cc1nc2c(OCc3ccc(F)c(F)c3)cccn2c1N(C)C(=O)CCC1CCCC1	-18	26	1	-2	x	21	x	x
CC(=O)Nc1ccc(OS(=O)(=O)c2ccc(C)cc2C)cc1	-16	7	80*	0	-13	4	88*	34

Assay outcomes (PubChem)
